# According to the supplement of paper PMC12819154, “High-throughput peptide-centric local stability assay extends protein–ligand identification to membrane proteins, tissues and bacteria” (Nature Structural & Molecular Biology, 2025):
# Compound: Nc1ncnc2c1ncn2[C@@H]1O[C@H](COP(=O)(O)OP(=O)(O)OP(=O)(O)O)[C@@H](O)[C@H]1O [adenosine 5'-triphosphate]
# Assay: log2 fold change of tryptic peptide abundance, ligand vs vehicle (limited proteolysis) (log2 ratio); higher = more trypsin-susceptible (destabilized)
# Conditions: ligand concentration: 5 mM; sample: E. coli desalted lysate; replicate design: treated before aliquoting
# Experimental: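 HT-PELSA: desalted E. coli K-12 BW25113 lysate (with 12 mM MgCl2) incubated with 5 mM ATP (pH 7) or water for 30 min at 25 C, then a 4 min trypsin pulse at 22 C. Peptides were quantified by DIA-MS (4 replicates). Value is the peptide log2 fold change (treated/control); negative = stabilized. Scale: negative = ligand-stabilized region.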
# 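Further: lysate desalted by size exclusion to strip endogenous ATP, peptide intensities built from DIA-NN precursor signals, and peptides missing any value discarded before comparison.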
row,Target,log2 fold change
1,"UniProt P0ACN7 (peptide sequence: LMDCELIIR, peptide start residue: 326)",1.5
2,"UniProt P06612 (peptide sequence: ADHIYLATDLDREGEAIAWHLR, peptide start residue: 103)",-1.02
3,"UniProt P00562 (peptide sequence: ILDEAGLPGELR, peptide start residue: 375)",0.23
4,"UniProt P02916 (peptide sequence: ETTAQPEGER, peptide start residue: 161)",0.465
5,"UniProt P37617 (peptide sequence: DEQAAEEPQASR, peptide start residue: 113)",2.93
6,"UniProt P07023 (peptide sequence: KVEHWFGDYAQR, peptide start residue: 345)",0.528
7,"UniProt P0ADM4 (peptide sequence: EGTYPGTR, peptide start residue: 32)",-0.36
8,"UniProt P0A9U1 (peptide sequence: LIASGTPDDLK, peptide start residue: 537)",-0.834
9,"UniProt P04968 (peptide sequence: EALLAVTIPEEK, peptide start residue: 338)",0.397
10,"UniProt P37634 (peptide sequence: HSFHAGNHADVLK, peptide start residue: 6)",-1.17
11,"UniProt P37188 (peptide sequence: VNEIETYMDGVHLICTTAKVDR, peptide start residue: 41)",0.402
12,"UniProt P36928 (peptide sequence: EAVSEWLYR, peptide start residue: 44)",0.728
13,"UniProt P05719 (peptide sequence: FDTTDLVFVPK, peptide start residue: 54)",-0.655
14,"UniProt P46837 (peptide sequence: AEDEAINVFAR, peptide start residue: 303)",0.79
15,"UniProt P03835 (peptide sequence: DLASMGQLVK, peptide start residue: 402)",-1.3
16,"UniProt P0ACU0 (peptide sequence: LLTQDDTVNLSK, peptide start residue: 109)",0.555
17,"UniProt P32662 (peptide sequence: TMGKPPVDDDIPAEEQVR, peptide start residue: 75)",0.514
18,"UniProt P23857 (peptide sequence: ERIATAVPDKNDTVK, peptide start residue: 50)",0.323
19,"UniProt P26612 (peptide sequence: TIHLGENYGNK, peptide start residue: 446)",0.945
20,"UniProt P76346 (peptide sequence: LHHANDTDSFSATNVH, peptide start residue: 250)",0.288
21,"UniProt P76085 (peptide sequence: QLGGDASGCSLR, peptide start residue: 198)",-1.23
22,"UniProt P02919 (peptide sequence: SIGSLAK, peptide start residue: 507)",0.413
23,"UniProt P0ACW4 (peptide sequence: GGISHCTAGGK, peptide start residue: 30)",-0.911
24,"UniProt P13035 (peptide sequence: IGLFMYDHLGK, peptide start residue: 103)",0.643
25,"UniProt P37182 (peptide sequence: ESGVEAIPR, peptide start residue: 151)",0.522
26,"UniProt P68398 (peptide sequence: EVPVGAVLVHNNR, peptide start residue: 27)",0.483
27,"UniProt P77766 (peptide sequence: LAQGGAVTR, peptide start residue: 133)",-0.418
